Reference: PubChem BioAssay (NCI)
This is part of a sample that, as a whole, favours compounds with a hit. Of some 83,000 tested, about 20% had one in any assay.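 A percent growth of 40 corresponds to 60% growth inhibition; 0 means no net growth; -100 means all cells died. Active threshold: below 10.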 Activity calls are given as the source filed them.

System: HL-60(TB) leukemia
Assay: NCI-60 one-dose screen, 48 h (100 = growth as untreated, 0 = no growth, -100 = all killed)
Settings: 10 µM unless noted

Row | Structure (SMILES) | growth
1 | O=C(NCc1cn(Cc2cccc(Oc3ccccc3)c2)nn1)c1cccnc1Nc1ccccc1 | 32% (inactive)
2 | COc1cc2c(c(OC)c1OC)CCC(c1cccc(C(=O)Nc3cccc(Cl)c3)c1)O2 (stereo not drawn) | 82.7% (inactive)
3 | CCCCn1c(=O)[nH]c(N)c(C(c2ccc(Cl)cc2)c2c(N)[nH]c(=O)n(CCCC)c2=O)c1=O | 13.2% (inactive)
